# This is a sample that favours compounds with a hit; in the whole collection about 4.1% have one here.
# ssDAF12 agonist: S. stercoralis DAF-12 activation, primary screen | HEK293 ssDAF-12/GRIP1 lit1-tk-luc reporter, luminescence; % of 3 µM dafachronic acid response | 370,000 compounds, 1% hits | activation, % at 6.8 µM;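 active means activation above the mean over all tested compounds plus 3 SD, cut at about 0.9% in these data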
# hcDAF-12 act: activators of H. contortus DAF-12 nuclear receptor; HEK293 hcDAF-12 lit1-tk-luc reporter, luminescence; 0% DMSO, 100% Δ7-dafachronic acid; activation, % at 6.8 µM; 370,000 compounds, 1.4% hits;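 active means activation above the mean of all tested compounds plus 3 SD, cut at about 5.5% in these data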
# DAX1 inh-1: blocks DAX1 repression of SF-1 activated StAR promoter. inhibition, % at 6.8 µM. HEK293T StAR-luciferase reporter, SF-1/DAX-1 repression relief. 370,000 compounds, 1.1% hits;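 active means inhibition above the mean over all tested compounds plus 3 SD, cut at about 3.6% in these data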;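 further: higher inhibition means more luminescence from relief of DAX-1 repression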
# hgDAF12 agonist: activates the H. glycines DAF-12 receptor ligand-binding domain. AID 687014. 370,000 compounds, 1.8% hits. HEK293 GAL4-hgDAF12 UAS-luciferase reporter, agonist luminescence; normalized to butyrate control. activation, % at 6.8 µM;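 active means activation above a cutoff set at the mean of all screened compounds plus 3 SD, cut at about 10% in these data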
# DAX1 inh-2: inhibits human nuclear receptor DAX1; inhibition, % at 6.75 µM; AID 504766; P51843; 340,000 compounds, 0.99% hits; HEK293 Gal4-DAX1 luciferase reporter, luminescence;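 active means inhibition above the mean over all tested compounds plus 3 SD, cut at about 4.2% in these data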;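 further: inhibition shows as a rise in luminescence from relieved DAX1 repression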
# DAX1 conf: confirmation of human DAX1 (NR0B1) inhibitors; 2,400 compounds, 87% hits; AID 652134; HEK293T StAR-promoter luciferase reporter, SF-1/DAX-1 repression; inhibition, % at 6.8 µM; shares compounds with DAX1 inh-1;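 active means inhibition above the average of every tested compound plus 3 SD, cut at about 3.8% in these data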;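 further: active compounds raise luminescence by relieving repression of the StAR reporter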
# SF1 mutant ctr: nonselective inhibitor or artifact in SF-1 mutant DAX1 counter-screen; shares compounds with DAX1 inh-1; HEK293 StAR-luciferase, SF-1 AF2 mutant, luminescence; inhibition, % at 6.8 µM; 2,400 compounds, 78% hits;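 active means inhibition above the mean of all tested compounds plus 3 SD, cut at about 3% in these data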
# LXR ag: activates human LXR-beta, counter-screen for hcDAF-12 agonists. shares compounds with hcDAF-12 act. HEK293 Gal4-LXR tk-luc reporter, luminescence, 24 h; normalized: DMSO 0%, positive control 100%. activation, % at 6.8 µM. 3,400 tested, under 10 active. AID 743027;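 active means mean percent activation of the reporter above a cutoff set as the average over tested compounds plus their standard deviation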
# Target sequence (P55055 whole entry, looked up, the tested form may be a part): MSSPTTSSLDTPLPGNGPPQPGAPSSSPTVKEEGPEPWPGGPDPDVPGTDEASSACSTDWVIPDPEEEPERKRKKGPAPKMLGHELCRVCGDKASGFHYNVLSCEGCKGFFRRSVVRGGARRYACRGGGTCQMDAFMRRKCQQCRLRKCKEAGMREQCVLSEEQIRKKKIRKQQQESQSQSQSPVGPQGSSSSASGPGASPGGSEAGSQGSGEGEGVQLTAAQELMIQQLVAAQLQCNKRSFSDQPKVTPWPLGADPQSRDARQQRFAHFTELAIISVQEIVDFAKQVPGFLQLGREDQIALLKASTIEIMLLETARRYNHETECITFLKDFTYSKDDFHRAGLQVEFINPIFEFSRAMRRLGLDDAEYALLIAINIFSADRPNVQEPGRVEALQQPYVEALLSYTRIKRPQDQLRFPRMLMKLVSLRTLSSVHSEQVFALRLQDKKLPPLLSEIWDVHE
# hcDAF12 conf: hcDAF-12 agonism, confirmation assay. shares compounds with hcDAF-12 act. HEK293 hcDAF-12 lit1-tk-luc reporter, luminescence; % of Δ7-dafachronic acid response. AID 743032. 3,400 compounds, 61% hits. activation, % at 6.8 µM;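 active means mean activation across triplicate tests above the threshold derived from the earlier primary screen, cut at about 5.5% in these data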
# hgDAF12 conf: confirmation of H. glycines DAF-12 agonists. shares compounds with hgDAF12 agonist. HEK293 GAL4-hgDAF12 luciferase reporter, agonist mode; percent of butyrate response. activation, % at 6.8 µM. 3,300 compounds, 80% hits. AID 743050;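 active means mean activation over triplicate wells above the hit cutoff derived from the earlier primary screen, cut at about 11% in these data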
# LXR ag 2: activates human LXR-beta, counter-screen for DAF-12 agonists | shares compounds with hgDAF12 agonist | HEK293 Gal4-LXR luciferase reporter, 24 h | activation, % at 6.8 µM | 3,300 tested, under 10 active | AID 743051;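 active means mean activation of the triplicate above a set limit carried over from the primary screen, none filed active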
# A number is an active result; – = inactive; · = no result given; ! = repeats disagree.
SMILES,ssDAF12 agonist,hcDAF-12 act,DAX1 inh-1,hgDAF12 agonist,DAX1 inh-2,DAX1 conf,SF1 mutant ctr,LXR ag,hcDAF12 conf,hgDAF12 conf,LXR ag 2
Cc1ccc2nc(-c3cccc(Br)c3)c(Cc3ccsc3)n2c1,–,–,4.5,15,·,–,–,·,·,–,–
COc1cccc(NC(=O)c2ccc3c(c2)N(C)CCS3)c1,–,6.2,8.7,16.4,–,10.3,9.3,·,·,18.4,–
Cc1cc(C)n2c(NC3CCCC3)c(-c3cc4ccccc4o3)nc2n1,1.2,–,5.3,17,·,4.2,–,·,·,–,–
O=C(CCS(=O)(=O)c1ccccc1)Nc1ccc(-c2nc3ccccc3s2)cc1,1.2,9.2,6.1,18,–,13,8.9,–,5.7,15,–
COc1ccc(/C=C/C(=O)Nc2ccccc2C(=O)N2CCCC2)cc1,–,–,–,–,–,·,·,·,·,·,·
O=C(NCc1ccccc1)C(c1ccco1)N1CCN(CCN2CCOCC2)CC1 (stereo not drawn),–,–,–,–,·,·,·,·,·,·,·
O=C(Nc1ccccc1Oc1ccccc1)NC1CCCCN(Cc2cccc(Cl)c2)C1=O (stereo not drawn),–,–,–,–,·,·,·,·,·,·,·
COc1ccc(S(=O)(=O)NCC(c2ccc3c(c2)OCO3)N2CCN(C)CC2)cc1OC (stereo not drawn),–,–,–,–,–,·,·,·,·,·,·
CNC(C)C(=O)NC(C(=O)N1CCCC1C(=O)Nc1cccc2ncccc12)C(C)C (stereo not drawn),–,–,·,–,·,·,·,·,·,·,·
C/C(=N\NC(=O)c1ccc2ccccc2c1)c1cccs1,–,–,9.8,13.5,–,7.5,5.0,·,·,20.6,–
Cc1noc(C)c1C(=O)N(C)C[C@@H]1OCc2ccccc2-c2c(n(C)c3ccccc23)C(=O)N([C@H](C)CO)C[C@H]1C,–,–,–,–,–,·,·,·,·,·,·
COc1ccc(/C=C/C(=O)O/N=C(\N)c2ccccn2)cc1OC,–,7.2,6.2,29,–,5.4,3.0,–,–,11,–
CC(C)CC1NC(=O)N(CC(=O)Nc2cc(S(=O)(=O)N3CCOCC3)ccc2Cl)C1=O (stereo not drawn),–,–,–,–,–,·,·,·,·,·,·
O=C(Nc1ccccc1O)c1ccc(NC(=O)C2CC2)cc1,–,9.8,42.1,62.1,9.5,46.2,22.3,–,7.9,69.0,–
Cc1ccccc1CS(=O)(=O)Cc1ccc(C(=O)Nc2ccc(F)cc2)o1,–,–,–,–,·,·,·,·,·,·,·
Cc1nn(-c2ccc3ccccc3c2)c(=O)c2ccccc12,1.7,12,–,16,–,·,·,–,8.5,15,–
CCN(CC)S(=O)(=O)c1ccc(C(=O)OCC(=O)Nc2ccc(-c3nc4ccc(C)cc4s3)cc2)cc1,–,7.6,4.0,14.3,–,·,·,–,8.9,22.6,–
CCn1c(C)cc(C(=O)CSc2nnnn2C2CCCC2)c1C,–,–,9.6,13,–,13,7.4,·,·,17,–
CCCCn1c(N)c(N(CC(C)C)C(=O)c2cc(C)nc3ccccc23)c(=O)[nH]c1=O,–,–,–,–,–,·,·,·,·,·,·
Cc1ccc(-n2c(SCC(=O)NN=Cc3c[nH]c4ccccc34)nnc2-c2ccccc2)cc1,–,–,–,–,·,·,·,·,·,·,·
COc1cccc(CNc2ccc(Br)cn2)c1O,1.1,6.8,4.5,18.9,–,12.3,6.1,–,6.0,17.8,–
COc1ccc(Cl)cc1C(=O)N/N=C/c1ccc(N2CCOCC2)cc1,–,–,–,–,–,·,·,·,·,·,·
CC(COc1cccc(C(F)(F)F)c1)CN1CCC(C(O)(c2ccccc2)c2ccccc2)CC1 (stereo not drawn),–,–,–,–,·,·,·,·,·,·,·
CC(C)(C)c1ccc(-c2nc3cc(N)ccc3o2)cc1,–,–,–,–,–,·,·,·,·,·,·
CC(=Nc1ccc(Cl)cc1N)c1c(O)cc(C)oc1=O,1.6,10.3,9.8,24.5,·,–,–,–,5.6,15.8,–
SMILES,ssDAF12 agonist,hcDAF-12 act,DAX1 inh-1,hgDAF12 agonist,DAX1 inh-2,DAX1 conf,SF1 mutant ctr,LXR ag,hcDAF12 conf,hgDAF12 conf,LXR ag 2
Cc1ccc(/C=C(\C#N)C(=O)Nc2ccccn2)o1,–,–,11,18,–,10,7.6,·,·,13,–
O=C(Nc1ccc(N2CCOCC2)cc1)c1ccc(COc2ccccc2)cc1,–,–,–,–,–,·,·,·,·,·,·
Cc1ccc2nc(-c3ccc(NC(=O)CN(c4ccccc4C)S(C)(=O)=O)cc3)sc2c1,1.0,–,4.8,15,–,8.0,5.4,·,·,20,–
COCCCNc1ccn2nc(-c3ccc(Cl)cc3)cc2n1,–,8.0,7.3,14,·,10,7.3,–,6.5,21,–
Cc1cc(NC(=O)Cc2cn(C)c3ccccc23)ccc1Oc1cccnc1,–,–,–,–,·,·,·,·,·,·,·
CC(=O)c1cccc(N/C=C\C(=O)c2ccc(C)cc2)c1,–,9.6,6.0,20,–,19,8.5,–,9.7,25,–
c1ccc2oc(-c3csc(NCC4CCCO4)n3)cc2c1 (stereo not drawn),1.1,–,10,15,–,12,7.0,·,·,15,–
CCCC(=O)Nc1ccc2c(c1)c1ccccc1n2CC,–,–,–,–,–,·,·,·,·,·,·
O=C(Nc1ccc(N2CCCCCC2)cc1)c1ccc[nH]1,–,7.3,13,15,–,9.4,5.8,–,10.0,17,–
COc1ccc(C(=O)OCCN2CCN(C3CN(Cc4cn(Cc5cccc(C)c5)nn4)S(=O)(=O)C3)CC2)cc1OC (stereo not drawn),–,–,–,–,·,·,·,·,·,·,·
S=C(Nc1ccc(Br)cc1)OCCN1CCCC12CCC(c1ccccc1)CC2 (stereo not drawn),–,–,·,–,·,·,·,·,·,·,·
O=C(NNC(=S)Nc1ccccc1Cl)c1ccccc1,–,–,15,14,–,12,8.2,·,·,18,–
Nc1ccccc1C(=O)NNC1=C(C(=O)C(F)(F)F)CCC1,–,9.2,7.2,17,15,13,6.5,–,–,18,–
O=C(Nc1ccccc1F)NC1CCCCCCC1,–,–,4.5,13.4,–,7.2,4.1,·,·,–,–
CCNC1CCS(=O)(=O)C1 (stereo not drawn),–,–,–,–,–,·,·,·,·,·,·
Cc1ccc(N=C2C(=O)Nc3ccccc32)cc1C,–,–,–,–,–,·,·,·,·,·,·

# High-throughput results deposited in PubChem by The Scripps Research Institute Molecular Screening Center.
